# Measurements: PubChem BioAssay
# Activity calls are given as the source filed them.
# Columns and labels:
# Albumin (Bos taurus) = Albumin (Bos taurus) (UniProt P02769); assay: bovine serum albumin binders on microarray, profiling panel, artefact control for SMM control protein annotation, biochemical, small-molecule microarray, Alexa647 label, 635/667 nm fluorescence (AID 1118); details: BSA-A647 binding, fluorescence 635 nm, higher = more signal;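 further: score merges 667 nm emission intensity and signal-to-noise per printed compound spot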
# Sequence of Albumin (Bos taurus) (P02769 whole entry, looked up): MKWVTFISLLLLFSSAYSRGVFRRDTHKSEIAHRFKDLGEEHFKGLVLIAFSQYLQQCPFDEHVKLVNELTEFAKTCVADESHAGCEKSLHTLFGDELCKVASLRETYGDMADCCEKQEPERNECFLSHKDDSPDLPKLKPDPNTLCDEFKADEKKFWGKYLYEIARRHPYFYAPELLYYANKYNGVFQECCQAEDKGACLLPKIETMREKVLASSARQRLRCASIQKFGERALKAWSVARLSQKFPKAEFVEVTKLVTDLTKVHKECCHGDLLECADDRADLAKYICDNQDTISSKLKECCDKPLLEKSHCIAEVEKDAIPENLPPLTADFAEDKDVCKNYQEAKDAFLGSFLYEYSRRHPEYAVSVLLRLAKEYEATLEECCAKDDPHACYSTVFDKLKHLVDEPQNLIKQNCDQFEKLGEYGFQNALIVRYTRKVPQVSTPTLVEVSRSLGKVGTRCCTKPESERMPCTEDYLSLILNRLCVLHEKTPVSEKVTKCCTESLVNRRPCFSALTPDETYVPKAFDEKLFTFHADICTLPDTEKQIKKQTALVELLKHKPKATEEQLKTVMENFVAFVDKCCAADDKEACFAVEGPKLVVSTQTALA
# [1] = small-molecule microarray binders of probe aXIP, primary screen, biochemical, NeuroSMM set, 635/667 nm fluorescence (AID 1119); details: higher = more signal, called active from +8 up or from −8 down;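 further: probe is the protein aXip251-270 applied at 1 µg/mL to compound-printed slides; binding of probe to printed compounds measured as 667 nm fluorescence plus signal to noise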
# [2] = small-molecule binders of probe aNOTCH3, primary screen, biochemical, small-molecule microarray, 635/667 nm fluorescence (AID 1120); details: higher = more signal;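 further: probe is a biotin-tagged antibody raised against NOTCH3 rather than NOTCH3 protein; score merges spot fluorescence near 667 nm with spot signal to noise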
# [3] = small-molecule binders of probe aNOTCH2, primary screen, biochemical, small-molecule microarray, 635/667 nm fluorescence (AID 1121); details: higher = more signal;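 further: score merges feature fluorescence read at 667 nm with its signal to noise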
# [4] = biological target: Carbonic anhydrase 2 (Homo sapiens) (UniProt P00918); assay: CAII small-molecule binders, profiling panel, biochemical, small-molecule microarray, Alexa647-labelled CAII (AID 1122); details: CAII-A647 binding fluorescence, higher = more signal
# [5] = COS7 lysate on small-molecule microarray, probe aHis, 635 nm (AID 1123); details: COS7 cell lysate, fluorescence, higher = more signal;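 further: z-score combines 667nm fluorescence intensity with signal-to-noise per printed compound spot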
# [6] = compound binding in COS7 lysate, probe aLAP1, primary screen, cell lysate, small-molecule microarray (AID 1124); details: probe aLAP1, fluorescence, higher = more signal;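 further: lysate comes from COS7 cells expressing LAP1 and is applied at 0.3 µg/mL; score merges spot fluorescence near 667 nm with signal-to-noise over triplicate slides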
# Sam68 (KHDRBS1) = assay: Sam68 small-molecule binders, primary screen, biochemical, small-molecule microarray, 635 nm fluorescence (AID 1125); details: small-molecule microarray binding, higher = more signal;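 further: score merges 667 nm channel intensity with signal to noise over triplicate slides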
# [7] = system: Chordin-like protein 2 (CHRDL2); assay: CHRDL2 small-molecule binders, primary screen, biochemical, small-molecule microarray, 635 nm fluorescence (AID 1126); details: small-molecule microarray binding, fluorescence 635 nm; higher = more signal;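 further: printed compound slides probed with Chrdl2 protein at 4 µg/mL for 1 h at 4 C; score merges 667 nm emission intensity with signal to noise over three replicate slides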
# [8] = biological target: Concanavalin-A (Canavalia ensiformis) (UniProt P02866); assay: ConA small-molecule binders, primary screen, artefact control for SMM control protein annotation, biochemical, small-molecule microarray, Alexa647 label, 635 nm (AID 1127); details: ConA-A647 binding fluorescence, higher = more signal;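 further: z combines 667 nm emission intensity with signal-to-noise across three replicate slides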
# Sequence of Concanavalin-A (Canavalia ensiformis) (P02866 whole entry, looked up): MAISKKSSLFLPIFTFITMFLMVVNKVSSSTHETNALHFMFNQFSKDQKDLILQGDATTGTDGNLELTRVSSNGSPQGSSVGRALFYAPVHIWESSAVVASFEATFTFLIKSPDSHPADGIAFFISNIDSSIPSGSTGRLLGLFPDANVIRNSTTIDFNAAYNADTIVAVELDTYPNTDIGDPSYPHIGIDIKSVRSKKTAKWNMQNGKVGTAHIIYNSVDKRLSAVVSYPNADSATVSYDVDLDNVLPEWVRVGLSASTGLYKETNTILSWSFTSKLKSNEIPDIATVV
# [9] = anti-His antibody binders, primary screen, artefact control for SMM control protein annotation, biochemical, small-molecule microarray, 635 nm fluorescence (AID 1128); details: anti-His Alexa647 antibody binding, higher = more signal;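 further: score merges feature fluorescence with signal-to-noise for each printed compound spot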
# [10] = system: Human papillomavirus type 1a E7 protein (residues 1-88); assay: HPV1a E7 small-molecule binders, primary screen, biochemical, small-molecule microarray, residues 1-88, 635 nm (AID 1129); details: small-molecule microarray binding, fluorescence 635 nm; higher = more signal
# [11] = biological target: Focal adhesion kinase 1 (Homo sapiens) (UniProt Q05397); assay: small-molecule microarray binders of FAK, primary screen, biochemical, 635/667 nm fluorescence, BSA, DTT (AID 1130); details: PTK2 binding, 635 nm fluorescence, higher = more signal;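 further: composite of spot emission at 667 nm and signal to noise over triplicate slides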
# Sequence of Focal adhesion kinase 1 (Homo sapiens) (Q05397 whole entry, looked up): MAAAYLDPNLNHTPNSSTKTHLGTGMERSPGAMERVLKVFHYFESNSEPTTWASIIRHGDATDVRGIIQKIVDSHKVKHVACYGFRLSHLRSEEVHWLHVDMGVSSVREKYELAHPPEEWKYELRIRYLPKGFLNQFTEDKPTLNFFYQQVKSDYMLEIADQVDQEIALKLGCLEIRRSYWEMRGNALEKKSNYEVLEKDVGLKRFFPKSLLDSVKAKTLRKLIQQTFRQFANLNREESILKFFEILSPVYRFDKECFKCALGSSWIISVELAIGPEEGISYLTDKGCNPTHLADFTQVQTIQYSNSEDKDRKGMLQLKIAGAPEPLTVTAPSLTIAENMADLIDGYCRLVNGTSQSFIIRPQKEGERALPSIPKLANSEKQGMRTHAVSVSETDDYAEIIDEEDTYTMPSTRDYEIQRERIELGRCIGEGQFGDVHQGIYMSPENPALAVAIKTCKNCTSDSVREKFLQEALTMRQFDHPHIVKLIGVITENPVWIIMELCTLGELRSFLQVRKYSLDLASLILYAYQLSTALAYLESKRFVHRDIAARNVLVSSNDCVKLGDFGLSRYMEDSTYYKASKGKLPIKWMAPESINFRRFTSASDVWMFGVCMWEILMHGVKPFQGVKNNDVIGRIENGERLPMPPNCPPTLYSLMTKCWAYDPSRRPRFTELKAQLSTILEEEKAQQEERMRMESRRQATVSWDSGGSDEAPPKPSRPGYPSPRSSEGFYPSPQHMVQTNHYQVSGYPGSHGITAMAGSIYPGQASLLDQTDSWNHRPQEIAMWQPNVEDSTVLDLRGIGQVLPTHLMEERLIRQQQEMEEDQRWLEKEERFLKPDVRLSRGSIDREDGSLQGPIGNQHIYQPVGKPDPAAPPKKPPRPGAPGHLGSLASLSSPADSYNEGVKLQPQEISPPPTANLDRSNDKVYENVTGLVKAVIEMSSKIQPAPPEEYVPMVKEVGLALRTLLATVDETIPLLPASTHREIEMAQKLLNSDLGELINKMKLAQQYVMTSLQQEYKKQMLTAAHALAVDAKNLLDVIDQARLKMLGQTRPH
# [12] = system: Fibrinogen (Alexa647-labelled); assay: fibrinogen binders on compound microarrays, profiling panel, artefact control for SMM control-protein annotation, biochemical, small-molecule microarray, 635/667 nm fluorescence (AID 1131); details: fibrinogen-A647 binding fluorescence, higher = more signal;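 further: z-score merges 667 nm fluorescence with per-spot signal-to-noise over triplicate slides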
# [13] = biological target: Follistatin (Homo sapiens) (UniProt P19883); assay: follistatin binders on small-molecule microarrays, primary screen, biochemical, small-molecule microarray, 635/667 nm fluorescence (AID 1132); details: FST binding, 635 nm fluorescence, higher = more signal
# Sequence of Follistatin (Homo sapiens) (P19883 whole entry, looked up): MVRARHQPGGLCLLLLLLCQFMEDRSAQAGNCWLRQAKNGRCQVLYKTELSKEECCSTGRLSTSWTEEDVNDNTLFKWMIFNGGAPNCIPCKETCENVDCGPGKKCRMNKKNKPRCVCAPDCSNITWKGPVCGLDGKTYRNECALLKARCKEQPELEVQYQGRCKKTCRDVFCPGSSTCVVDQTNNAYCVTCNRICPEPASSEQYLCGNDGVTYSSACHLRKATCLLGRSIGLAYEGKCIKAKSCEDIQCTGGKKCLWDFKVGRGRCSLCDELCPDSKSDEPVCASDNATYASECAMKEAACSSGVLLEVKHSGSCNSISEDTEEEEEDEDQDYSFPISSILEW
# [14] = biological target: Fibroblast growth factor 2 (Homo sapiens) (UniProt P09038); assay: FGF2 binders on small-molecule microarrays, primary screen, biochemical, small-molecule microarray, 635/667 nm fluorescence (AID 1133); details: small-molecule microarray binding, FGF2, fluorescence 635/667; higher = more signal
# Sequence of Fibroblast growth factor 2 (Homo sapiens) (P09038 whole entry, looked up): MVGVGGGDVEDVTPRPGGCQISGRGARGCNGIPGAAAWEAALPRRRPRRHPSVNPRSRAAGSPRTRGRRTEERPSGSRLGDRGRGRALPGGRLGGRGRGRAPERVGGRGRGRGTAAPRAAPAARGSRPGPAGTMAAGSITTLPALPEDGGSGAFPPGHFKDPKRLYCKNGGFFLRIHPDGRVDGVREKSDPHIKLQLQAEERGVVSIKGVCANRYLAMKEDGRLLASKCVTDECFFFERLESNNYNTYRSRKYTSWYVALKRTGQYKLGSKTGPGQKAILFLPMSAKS
# [15] = mitochondrial membrane potential change in A549 cells, profiling panel, cell-based, JC-1 fluorescence, basal, 24 h, 100 nL (AID 1138); details: higher = more signal;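 further: A549 lung adenocarcinoma cells under basal conditions with no added stimulus; test concentration not given here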
# Lefty1 = Lefty1 binders on small-molecule microarrays, primary screen, biochemical, small-molecule microarray, 635/667 nm fluorescence (AID 1139); details: small-molecule microarray binding, fluorescence 635/667; higher = more signal
# [16] = system: wheat germ agglutinin (Triticum aestivum), Alexa647-labelled; assay: wheat germ agglutinin binders on compound microarrays, profiling panel, artefact control for SMM control-protein annotation, biochemical, small-molecule microarray, 635/667 nm fluorescence (AID 1140); details: WGA-A647 binding, 635 nm fluorescence, higher = more signal;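 further: score merges 667 nm feature emission with signal to noise over triplicate slides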
# [17] = biological target: Luciferin 4-monooxygenase (Photinus pyralis) (UniProt P08659); assay: firefly luciferase enzyme inhibitors, primary screen, biochemical, luminescence, purified enzyme, 2006 set (AID 1141); details: SteadyGlo luminescence, 30 min, higher = more signal, called active from +8 up or from −8 down;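 further: cell-free assay with purified firefly luciferase at 100 ng per well in PBS; test concentration not given here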
# Sequence of Luciferin 4-monooxygenase (Photinus pyralis) (P08659 whole entry, looked up): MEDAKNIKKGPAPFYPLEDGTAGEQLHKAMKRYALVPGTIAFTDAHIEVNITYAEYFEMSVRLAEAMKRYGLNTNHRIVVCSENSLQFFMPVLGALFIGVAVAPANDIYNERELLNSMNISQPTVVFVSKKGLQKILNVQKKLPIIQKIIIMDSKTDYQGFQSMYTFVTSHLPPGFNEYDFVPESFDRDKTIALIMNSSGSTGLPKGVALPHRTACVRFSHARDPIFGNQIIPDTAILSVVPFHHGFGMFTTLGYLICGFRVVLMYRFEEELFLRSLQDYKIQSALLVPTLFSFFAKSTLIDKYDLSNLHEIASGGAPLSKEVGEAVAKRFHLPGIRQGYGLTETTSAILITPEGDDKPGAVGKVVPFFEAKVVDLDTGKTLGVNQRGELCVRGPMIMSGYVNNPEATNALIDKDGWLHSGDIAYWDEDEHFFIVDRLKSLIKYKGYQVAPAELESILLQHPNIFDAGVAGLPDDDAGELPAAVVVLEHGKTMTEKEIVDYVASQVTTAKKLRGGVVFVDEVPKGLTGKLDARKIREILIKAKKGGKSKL
SMILES,composite z-score (Albumin (Bos taurus)),composite Z-score [1],composite z-score [2],composite z-score [3],composite z-score [4],composite z-score [5],composite z-score [6],composite z-score (Sam68 (KHDRBS1)),composite z-score [7],composite z-score [8],composite z-score [9],composite z-score [10],composite z-score [11],composite z-score [12],composite z-score [13],composite z-score [14],z-score [15],composite z-score (Lefty1),composite z-score [16],z-score [17]
COC(=O)CC=C[C@@H](C)[C@@H](C=NO[C@@H]1O[C@H](COC(C)=O)[C@@H](OC(C)=O)[C@H](OC(C)=O)[C@H]1OC(C)=O)OC,0.216,-0.421 (inactive),0.0303,-0.0294,-0.605,-0.152,0.124,0.702,-0.0703,-1.33,0.662,0.036,0.107,-0.0528,-0.186,-0.347,-0.361,-0.268,-0.421,0.86 (inactive)
CC(C)(C)N1C(=O)[C@H]2[C@H]3[C@H](O)[C@H](O)CC(=NO[C@@H]4O[C@H](CO)[C@@H](O)[C@H](O)[C@H]4O)[C@H]3CC[C@H]2C1=O,-0.383,0.674 (inactive),0.0864,0.0037,0.182,0.276,-0.12,0.217,0.926,-0.409,0.492,0.15,-0.0244,-1.06,0.86,0.348,-1.43,0.585,-0.297,0.585 (inactive)
CC(C)(C)N1C(=O)[C@H]2[C@H]3[C@H](O)[C@H](O)CC(=NOCc4ccccc4)[C@H]3CC[C@H]2C1=O,0.0116,-0.491 (inactive),0.0961,-0.057,-0.0598,0.376,0.699,-0.217,0.737,-0.344,0.102,0.0128,-0.103,0.451,-0.829,-0.34,-0.316,-0.484,0.877,0.109 (inactive)
COc1ccc(C#C[C@@H]2C=C[C@H](OC(C)=O)[C@@H](COC(C)=O)O2)cc1,0.18,-0.153 (inactive),-0.0077,-0.153,0.61,0.759,-0.019,0.112,0.867,0.536,1.01,0.282,0.0919,0.0177,0.567,0.183,0.0859,0.649,0.217,-1.06 (inactive)
COc1cccc([C@H]2Oc3ccc(OC)cc3C(=NOC(C)CN3CCCCc4nc(C)c(C)cc43)[C@@H]2O)c1 (stereo not given in full),0.604,-0.352 (inactive),0.0876,-0.106,0.293,0.47,-0.456,0.523,0.267,0.653,1.95,0.195,-0.251,0.755,0.241,0.414,-0.349,0.341,0.698,-0.404 (inactive)
